BRCA1 expr up: qHTS Assay to Identify Small Molecule Activators of BRCA1 Expression; MCF7-BRCA1-FFLuc reporter, luminescence, 48 h; response scale: scaled: vehicle 0%, 10 µM genistein 100%; Potency, µM (series often up to 46.1 µM), for the others: at the highest dose activation, hits mostly activators; 380,000 compounds, 1.1% hits; AID 624202, 2012; further: potency means the concentration at half of the fitted maximal effect; nearly all actives have a fitted effect of over 80% in size
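Activators of BRCA1 expression were detected as increased firefly luciferase luminescence in engineered MCF7 cells after 48 h compound incubation. Signals were scaled to genistein 10 microM as full activation.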
GLS inh: qHTS for Inhibitors of Glutaminase (GLS); Potency, µM (highest dose often 45.5 µM), inactives show at the highest dose activity change, negative = inhibition, hits mostly inhibitors; Glutaminase kidney isoform, mitochondrial (Homo sapiens), O94925; GLS enzymatic activity, qHTS titration; 410,000 compounds, 0.21% hits; further: potency means the concentration at half of the fitted maximal effect; on the % scale 0 is the no-effect control and ±100 the full control effect
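Enzyme dispensed in phosphate buffer (45 mM, pH 8.2, 0.02% Tween-20), compounds pinned in, then 1 mM L-glutamine solution and the glutamate oxidase–HRP–Amplex Red mix added; fluorescence read immediately and again after 30 min at room temperature.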
TSHR antag: Antagonists of the Thyroid Stimulating Hormone Receptor: HTS campaign | Thyrotropin receptor (Homo sapiens), P16473 | TSHR-expressing cells, TSH-stimulated cAMP HTRF, 2 h; stronger effect = lower value | activity change, negative = inhibition, % at 11.5 µM | 330,000 compounds, 0.2% hits | AID 504810, 2011;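 active means activity change below a set negative limit, meaning inhibition stronger than a set level, cut at about -70% in these data; inconclusive means activity change between two set negative limits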; further: on the % scale 0 is the no-effect control and ±100 the full control effect
Target sequence (P16473 whole entry, looked up): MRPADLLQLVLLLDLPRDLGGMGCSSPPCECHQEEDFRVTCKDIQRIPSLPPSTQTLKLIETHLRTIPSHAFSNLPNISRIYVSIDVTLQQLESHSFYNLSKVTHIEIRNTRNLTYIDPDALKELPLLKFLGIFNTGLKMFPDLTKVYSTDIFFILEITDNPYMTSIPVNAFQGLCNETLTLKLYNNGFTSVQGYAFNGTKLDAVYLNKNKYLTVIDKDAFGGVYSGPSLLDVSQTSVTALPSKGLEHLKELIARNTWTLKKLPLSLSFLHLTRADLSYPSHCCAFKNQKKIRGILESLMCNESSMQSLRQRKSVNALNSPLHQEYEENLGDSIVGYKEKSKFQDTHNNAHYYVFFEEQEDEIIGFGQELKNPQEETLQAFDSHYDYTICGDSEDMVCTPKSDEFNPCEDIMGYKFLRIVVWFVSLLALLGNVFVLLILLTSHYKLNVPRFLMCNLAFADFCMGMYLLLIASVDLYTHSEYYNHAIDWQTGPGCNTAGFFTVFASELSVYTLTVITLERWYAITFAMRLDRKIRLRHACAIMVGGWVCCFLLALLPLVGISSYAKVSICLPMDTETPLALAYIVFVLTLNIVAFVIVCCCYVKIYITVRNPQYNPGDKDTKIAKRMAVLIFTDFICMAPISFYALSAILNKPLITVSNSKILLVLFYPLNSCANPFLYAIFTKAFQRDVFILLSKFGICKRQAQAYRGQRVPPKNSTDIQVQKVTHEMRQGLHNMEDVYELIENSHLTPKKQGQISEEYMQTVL
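Cell-based HTRF cAMP assay; TSHR cells + compound, TSH EC80 (4nM final), 2 h, 37 deg C. Lysis with anti-cAMP cryptate and cAMP-d2, 30 min RT, read 665/620 nm.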
TCR activator: Activators of T cell receptors: qHTS campaign; Potency, µM (highest dose often 9.22 µM), inactives show at the highest dose activation of IL-2 secretion, usual class: activators; primary human leukocytes, anti-CD3, IL-2 HTRF, 48 h; AID 504894, 2011; 330,000 tested, under 10 active; further: % of control where 0% means no effect
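Using a-CD3 beads without co-stimulation, primary human leukocytes were exposed to compounds for 48 hr. An HTRF IL-2 kit measured the cytokine, with europium-to-d2 energy transfer producing emission at 665nm upon 320nm excitation.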
N370S GC mod: qHTS Assay for Inhibitors and Activators of N370S glucocerebrosidase as a Potential Chaperone Treatment of Gaucher Disease; Potency, µM (top dose mostly 59.4 µM), inactives show at the highest dose activity change, negative = inhibition, usual class: inhibitors; AID 2101, 2009; N370S GC spleen homogenate, 4MU-glucoside fluorescence; 330,000 compounds, 0.092% hits; Lysosomal acid glucosylceramidase (Homo sapiens), P04062;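 further: potency means the concentration at half of the fitted maximal effect; 0% = full enzyme activity and -100% = no enzyme basal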
p53 reactivation: qHTS assay for re-activators of p53 using a Luc reporter. AID 504706, 2011. H1299 p53-A138V BP100-luciferase reporter, luminescence, 24 h. Potency, µM (top dose mostly 92.2 µM), inactives show at the top dose activity change, positive = activation, hits mostly activators. 320,000 compounds, 0.063% hits; further: potency means the concentration at half of the fitted maximal effect; % of control where 0% means no effect; nearly all actives have a fitted effect of over 45% in size
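p53-null H1299 cells stably carrying temperature-sensitive p53-A138V and a BP100-luciferase reporter were pinned with compounds (4-point, 1:5 series) and held 24 hrs at 37 deg C. Luminescence was read 10 min after detection reagent.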
* hit, by the source's call; ? = inconclusive; / = no result shown; [ ] = another dose, or the depositor's remark. In the library only some 1.4% were active in any assay of this set; here they are far more common. Unless noted, the call rests on the fitted dose curve; in most records, active means well fitted curve in the direction sought with a large enough effect; inconclusive means small, poorly fitted or top-dose-only effect, or another doubt; inactive means no such curve, though single readings can be large; an effect the other way counts as inactive or inconclusive.

SMILES	BRCA1 expr up	GLS inh	TSHR antag	TCR activator	N370S GC mod	p53 reactivation
O=c1[nH]cnc2nc[nH]c12	/	3%	/	/	4%	/
Cc1c(N)ccc(-n2nc3ccccc3n2)c1C	11µM*	3%	/	-3%	/	/
COc1cc2c(c(OC)c1OC)-c1c(cc3c(c1OC)OCO3)C[C@@H](C)[C@](C)(O)C2	/	9%	/	/	/	/
Cc1ccc(-n2c(C)nc3ccsc3c2=O)cc1	-1%	0%	/	-1%	/	/
Clc1nc(-c2ccccn2)nc2scc(-c3ccccc3)c12	-71%	-4%	33	-2%[46.1 µM]	8%	11µM*
Cc1ccc(NC(=O)Nc2ccc(Cl)c(Cl)c2)nc1	?	5%	-8	-5%	?	?
O=C(CCCOc1ccccc1)Nc1nc2ccccc2[nH]1	6.3µM*	-2%	0	2%	3%	5%
O=c1ccccn1CCOc1ccccc1Cl	13µM*	15%	2	4%[46.1 µM]	12%	15%
CC(=O)Oc1ccc(/C=C2/CCc3ccccc3C2=O)cc1	13µM*	15%	-1	-1%	?	?
N#C/C(C(=O)N1CCCCC1)=C1\Nc2ccccc2S1	8.9µM*	9%	-14	-1%	28%	?
CN1OC[C@@H]2CN[C@H](c3cccc(-c4ccc(C#N)cc4)c3)C[C@@H]21	0%	0%	/	4%	/	/
CN1CCN(C(=O)C2=C[C@@H](c3ccc(C(F)(F)F)cc3)C[C@@H](OCc3ccc(CO)cc3)O2)CC1	4%	1%	-7	-3%	-27%	-5%
COc1ccc(N(CC(=O)Nc2cccc(Cl)c2)S(=O)(=O)c2c(C)[nH]c(=O)[nH]c2=O)cc1	/	9%	/	/	/	/
CN1CCN(C(=O)c2ccccc2N(Cc2ccccc2)S(=O)(=O)c2ccccc2)CC1	-55%	4%	1	3%[46.1 µM]	-13%	-13%
Clc1ccc(CN=C2Nc3ccccc3CS2)cc1	8.9µM*	7%	-8	7%	-14%	?
CCC1CCCCN1C(=O)CSc1nnc(-c2cccc(Cl)c2)o1 (stereo not drawn)	10µM*	-3%	4	7%	10%	15%
C/C(=N\NC(=O)c1c[nH]c2ccccc12)c1ccc(C)s1	2%	6%	6	-1%	4%	9%
Cn1cnnc1SCC(=O)Nc1ccc2nc(SCc3ccccc3F)sc2c1	4µM*	5%	3	2%	?	?
O=C(Nc1nsc(-c2ccccc2)n1)c1ccc(F)cc1	11µM*	1%	1	-5%	2%	14%
CCCN1CNc2c(c(=O)[nH]c(=S)n2CCc2ccc(OCC)c(OCC)c2)C1	-10%	/	/	/	/	/
Cc1[nH]c2ccccc2c1C(=O)CSc1nc2ccccc2c(=O)n1CCCN1CCOCC1	-15%	8%	-16	0%	10µM*	-10%
CCOC(=O)CSc1ncnc2c1cnn2-c1ccccc1	1%	2%	-5	/	-3%	-1%
COc1ccc(-c2cc(=O)oc3cc(OC(C)C(=O)O)ccc23)cc1 (stereo not drawn)	2%	13%	-2	-1%	-9%	-7%
Cc1cccc(NC(=O)CSc2nnc(-c3n[nH]c4ccccc34)o2)c1	13µM*	5%	1	-2%[46.1 µM]	15%	9%
O=C(c1ccc2c(c1)OCCO2)N(Cc1cccnc1)c1nc2c(F)cccc2s1	/	-5%	/	/	/	/
SMILES	BRCA1 expr up	GLS inh	TSHR antag	TCR activator	N370S GC mod	p53 reactivation
COC(=O)CCCNC(=O)c1ccc2oc(CCCc3ccccc3)nc2c1	48%	29%	0	/	0%	3%
COc1ccccc1NC(=O)Nc1ccc2c(c1)nnn2C	95%	3%	10	12%	-7%	12%
Cc1cc(C)c(S(=O)(=O)c2ccccc2Cl)c(Cl)n1	/	/	-18	/	2%	-4%
COc1cccc(N/C=C/c2onc(C)c2[N+](=O)[O-])c1	4µM*	-1%	1	-5%	1%	-2%
COc1ccc2ccccc2c1/C=N/Nc1cccc(C(=O)O)c1	3.5µM*	7.9µM*	11	-4%	-7%	?
CC1=C(C(=O)Nc2cc(Cl)ccc2C)C2(CCCCC2)OC1=O	/	-7%	/	/	/	/
CC1=C(C(=O)OC(C)C)C(c2ccc(Cl)cc2)n2c(sc(=Cc3ccc(OCC(=O)O)cc3)c2=O)=N1 (stereo not drawn)	16%	7.1µM*	/	/	/	/
Cc1cccc(NC(=O)Cn2nnc3ccccc32)c1	13µM*	2%	4	-2%	-5%	23%
O=C(NNc1ccc(-c2csnn2)cc1)c1cc(Cl)cc(Cl)c1	-63%	?	4	-2%	16%	-4%
CCN1CCN(C(c2ccc(F)cc2)c2c(O)cc(C)n(CCOC)c2=O)CC1 (stereo not drawn)	/	5%	/	/	/	/
COc1cccc(-c2ccnc3c(-c4ccccc4)c(C)nn23)c1	11µM*	8%	/	/	/	/
COc1cccc(N2CCN(c3ncnc4c3[nH]c3ccc(F)cc34)CC2C)c1 (stereo not drawn)	-83%	11%	-105*	7%	7%	-11%
CCC(=O)C1CCCN(C(=O)CCc2nnc(-c3ccc(C(C)=O)s3)o2)C1 (stereo not drawn)	13µM*	-12%	-11	6%	-12%	?
O=[N+]([O-])c1ccc(O)c(C=Nc2ccc3c(c2)OCCO3)c1	11µM*	8%	-13	-3%[46.1 µM]	5%	?
CC[C@H]1C2=C3C(CC[C@H]4C(OCc5ccc(F)cc5C(F)(F)F)OC[C@](C)([C@@H]34)N(C(=O)OC(C)(C)C)C2)C(COC)C1COC (stereo partly drawn)	/	/	/	/	0%	/
CC[N+]1(CC)CCC(=C(c2ccccc2)c2ccccc2)C1C (stereo not drawn)	/	-25%	/	/	/	/
O=c1c(-c2ccc(Cl)cc2)nc2cnc(N3CCNCC3)nc2n1-c1ccccc1	/	/	/	/	-19%	/
CCOc1ccc(NC(=O)CNC(=O)c2cn(-c3ccccc3OC)c(=O)c3ccccc23)cc1	0%	3%	-1	0%	13µM*	-2%
CO[C@@]1(NC(=O)CSC(F)F)C(=O)N2C(C(=O)O)=C(CSc3nnnn3CCO)CO[C@@H]21	/	1%	/	/	/	/
CCCCOc1ccc(C(=O)NC)cc1	49%	8%	-4	-3%	9%	0%
O=C(O)CSC1=NS(=O)(=O)c2ccccc21	12%	/	/	/	/	/

Bioassay records from PubChem.
